Compound activity: PubChem BioAssay, National Center for Advancing Translational Sciences (NCATS)
Cycloheximide cs – Cycloheximide Counterscreen for Small Molecule Inhibitors of Shiga Toxin | cell reporter, cycloheximide protein synthesis inhibition counterscreen | max response, % | 300,000 tested, 12% active; in the data active = max response mostly above about 13%, no sharp cut-off; inactive = mostly below about 14%; note: read at 38.3 µM for the half of the compounds with a filed dose; 0% is about no effect
Shiga inhibitor – A qHTS for Small Molecule Inhibitors of Shiga Toxin | Vero cells, Shiga toxin protein synthesis inhibition reporter | inhibition, % at 38.7 µM | 290,000 tested, 9.2% active | AID 2315, 2010; in the data active = inhibition mostly above about 28%, no sharp cut-off; inactive = mostly below about 43%; note: 0% is about no effect
Pf growth 48h – Primary qHTS for delayed death inhibitors of the malarial parasite plastid, 48 hour incubation; P. falciparum luciferase growth in erythrocytes, 48 h; Potency, µM (highest dose often 28.7 µM), for inactives: top-dose activity change, negative = inhibition, most hits filed as inhibitors; 310,000 tested, 5.9% active; AID 504832, 2011; note: potency is the fitted concentration of half-maximal effect; % is set by controls: 0 for no effect and ±100 for the full control effect
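Luminescence readout; reporter = integrated firefly luciferase in P. falciparum. RBC culture at 2% hematocrit, 0.1% parasitemia final, 37 C/5% CO2; decreased signal taken as growth inhibition.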
AMA1-RON2 inh – qHTS for Inhibitors of AMA1-RON; Towards Development of Antimalarial Drug Lead: Primary Screen. Plasmodium falciparum AMA1 (3D7) - RON2 peptide interaction. Potency, µM (titrated, usually from 58.2 µM), for inactives: at the highest dose activity change, negative = inhibition, actives largely listed as inhibitors. 360,000 tested, 0.2% active. AlphaScreen AMA1-biotinylated RON2 peptide binding;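 note: potency is the fitted concentration of half-maximal effect; 0% = vehicle wells and -100% = peptide control; nearly all actives have a fitted effect of over 45% in size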
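AMA1 (3D7) with his tag at 25 nM final met compounds first, then biotinylated RON2 peptide at 25 nM; detection used donor plus acceptor beads, 10 µg/mL apiece, read by AlphaScreen after 30 min at room temperature.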
SARS PLpro yeast – qHTS of Yeast-based Assay for SARS-CoV PLP; Potency, µM (titrated, usually from 32.9 µM), for the others: at the top dose activity, positive = growth rescue, hits mostly activators; AID 485353, 2010; 330,000 tested, 0.19% active; S. cerevisiae expressing SARS-CoV PLpro, growth rescue; calls by dose curve; note: potency is the fitted concentration of half-maximal effect; 0% is about no effect; nearly all actives have a fitted effect of over 55% in size
Pf growth 96h – Primary qHTS for delayed death inhibitors of the malarial parasite plastid, 96 hour incubation; P. falciparum luciferase reporter growth, 96 h; 320,000 tested, 6.9% active; Potency, µM (doses to about 28.7 µM), without a hit: top-dose activity change, negative = inhibition, hits mostly inhibitors; note: potency is the fitted concentration of half-maximal effect; % is set by controls: 0 for no effect and ±100 for the full control effect
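Infected RBCs, 2% Hct / 0.05% parasitemia final; luciferase-reporter P. falciparum; cpd 96 h, 37 C, 5% CO2; luciferase detection reagent; luminescence.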
* hit, by the source's call; ? = inconclusive; . = no result shown; [ ] = another dose, or the depositor's remark. In the library only some 19% were active in any assay of this set; here they are far more common. Unless noted, calls come from the whole dose curve; as a rule, active = well fitted curve in the direction sought with a large enough effect; inconclusive = small, poorly fitted or top-dose-only effect, or another doubt; inactive = no such curve, though single readings can be large; an effect the other way counts as inactive or inconclusive.

SMILES	Cycloheximide cs	Shiga inhibitor	Pf growth 48h	AMA1-RON2 inh	SARS PLpro yeast	Pf growth 96h
Clc1ccc(OCCCN2CCCCC2)c(Br)c1	70.9*	12.2*	31.5%	14.4%	-24.3%	?
NS(=O)(=O)c1ccc(NC(=S)Nc2ccn(Cc3cccc4ccccc34)n2)cc1	-5.7	-2.9	?	40.8%	4.5%	0.0%
OCC#CC[N+]1(CC#Cc2ccccc2)CCOCC1	-1.3	20.7	0.2%	2.3%	1.7%	78.3%
COc1cc(/C=N/Nc2ccccc2)ccc1OC(=O)c1cccs1	34.7*	61.1	-16.9%	11.7%	-34.6%	?
CCCN(C(=O)COC(=O)CNC(=O)c1ccc2ccccc2c1)c1c(N)n(Cc2ccccc2)c(=O)[nH]c1=O	.	.	27.7%	-5.1%	-5.1%	29.8%
O=C(CSCc1ccc(Br)cc1)N1CCCC1	25.0*	27.3	8.4%	6.7%	13.6%	?
COc1ccc(-c2nc3c(c(=O)n(C)c(=O)n3C)n2CC2CC(c3ccccc3)=NO2)cc1OC (centres undefined)	.	.	.	42.6%	.	.
CC(C)(C)NC(=O)NC(=O)CSc1nnc(COc2ccccc2Cl)o1	15.2*	39.7	24.5%	2.1%	-2.2%	.
Cc1cccn2cc(-c3ccc(S(=O)(=O)N4CCOCC4)cc3)nc12	-1.9	-12.9	-23.5%	-6.6%	3.9%	-26.0%
O=C(CN1CCCCC1)Nc1cccc2c1OCO2	-5.5	-15.2	-0.2%	4.8%	-2.4%	.
CCOc1ccc(-c2c(C)n([O-])c3c([n+]2=O)CCCCC3)cc1	-1.1	13.5	37.9%	0.0%	1.0%	-38.9%[5.75 µM]
Cc1ccc(Nc2nc(N)nc(CN3CCN(Cc4ccc5c(c4)OCO5)CC3)n2)cc1C	-0.5	-4.8	?	-15.5%	0.1%	21.8%
CN(C(=O)Nc1cnc2ccccc2c1)c1ccccc1	33.8*	28.4*	33.1%	6.8%	-0.7%	34.2%
CCn1ncc(Br)c1C(=O)Nc1ccc2c(c1)OCCO2	69.9*	98.7*	134.1%	2.2%	-2.8%	16.1%
CCCCNCCCOc1cc(Cl)ccc1Cl	-4.0	-21.8	.	-11.8%	-8.4%	6.57µM*
COc1cc(C(=O)Nc2ccncc2)c([N+](=O)[O-])cc1OC	1.2	-4.8	?	-6.4%	-0.4%	?
CCOC(=O)c1oc2ccc(CNCCO)c(Cl)c2c1C	40.2*	82.0*	58.1%	-9.3%	0.1%	?
Cn1nc(-c2ccc(C(=O)Nc3cccc(Cl)c3)cc2)c2ccccc2c1=O	-3.1	-2.0	.	10.0%	0.0%	3.29µM*
CCOC(=O)c1ccccc1NC(=O)c1cn(CC)c2nc(C)ccc2c1=O	40.4*	63.6*	266.2%	-16.5%	-15.5%	-5.4%
CCCN(CC(=O)Nc1ccccc1C)C(=O)c1ccc(S(=O)(=O)N2CCCCCC2)cc1	-1.6	-23.5	?	13.1%	1.6%	?
O=C(COc1ccc(Br)cc1)NCCCn1ccnc1	-6.7	-8.3	-5.2%	9.0%	?	23.3%
CC(Sc1nc2sccc2c(=O)n1-c1ccccc1)C(N)=O (centres undefined)	5.3	-3.0	?	6.8%	1.5%	1.65µM*
CSc1ccc(CNC2CN3CCC2CC3)cc1 (centres undefined)	-2.1	15.6	3.0%	-3.4%	2.2%	1.65µM*
CC1Oc2ccccc2N(CC(=O)NCc2ccccc2)C1=O (centres undefined)	31.3*	105.3*	185.5%	0.0%	-1.3%	?
O=C(COC(=O)C1CC(=O)N(Cc2ccccc2)C1)Nc1cccc([N+](=O)[O-])c1 (centres undefined)	.	.	.	-7.5%	3.4%	.
SMILES	Cycloheximide cs	Shiga inhibitor	Pf growth 48h	AMA1-RON2 inh	SARS PLpro yeast	Pf growth 96h
NC(=O)N/N=C/c1ccccc1OCc1cccc2ccccc12	-1.0	-5.6	18.5%	11.2%	-8.6%	13.1µM*
O=C(Nn1c(SCc2ccc(F)cc2)nc2ccsc2c1=O)c1ccccc1	27.6*	19.2	38.8%	-0.2%	-36.7%	13.1µM*
CCCNC(=O)c1nn2cc(Br)cnc2c1Br	16.7	4.4	7.2%	-15.4%	-8.9%	?
CC(C)c1cc(C(=O)N/N=C/c2c[nH]c3ccccc23)n[nH]1	17.1*	53.1*	3.0%	21.3%	1.5%	-2.4%
CCC(CC)c1nnc(NC(=O)c2cccc(S(=O)(=O)N3CCc4ccccc43)c2)s1	3.0	-4.9	14.7µM*	16.5%	0.6%	?
C[C@@H]1C[C@@H]2[C@H]([C@H]3C=C(COC(=O)c4ccccc4)[C@@H](O)[C@]4(O)[C@@H](O)C(OC(=O)c5ccccc5)=C[C@@]14C3=O)C2(C)C	17.5	23.7*	.	.	.	.
O=C(CCNC(=O)C1CCN(S(=O)(=O)c2ccc(F)cc2)CC1)Nc1ccccc1	1.1	12.6	11.0%	12.5%	-2.9%	-5.1%
O=C(Nc1ccc2nc3n(c(=O)c2c1)CCCCC3)c1ccccc1[N+](=O)[O-]	15.9	15.8	-4.2%	-5.6%	-3.2%	6.9%
COc1cccc(C(=O)Nc2ccc(C)cc2)c1	30.0*	88.3*	132.6%	5.8%	-3.8%	?
CC1(C)CN=C(N(Cc2ccccc2)C(=O)Nc2ccccc2)S1	65.3*	76.1*	139.3%	9.8%	10.7%	95.9%
CCCCCc1nnc(NC(=O)C2CCCO2)s1 (centres undefined)	44.2*	66.8*	89.7%	-0.8%	-8.8%	.
O=C(O)C(CCC(C(=O)O)c1ccccc1)c1ccccc1 (centres undefined)	.	.	.	-3.3%	.	.
Cc1cccc(N(C(=O)CNC(=O)c2ccco2)C(C(=O)NC2CCCC2)c2ccncc2)c1C (centres undefined)	10.0	-5.7	-2.1%	-3.4%	-1.0%	18.6%
CN1CCN(C(=O)COc2ccc(Oc3ccccc3)cc2)CC1	5.8	47.1	2.5%	-2.6%	1.2%	-0.9%
CCCCCOC(=O)C1[C@H]2C(=O)N(Cc3cccs3)C[C@]23C=C[C@H]1O3 (some centres undefined)	-2.1	-15.7	.	1.9%	3.8%	?
CN(Cc1ccccc1)S(=O)(=O)c1cccs1	-0.6	-7.9	.	8.3%	3.8%	9.4%
O=C(Nc1ccccc1C(=O)Nc1ccccc1)c1ccccc1F	-4.6	-3.8	5.6%[0.00184 µM]	8.0%	-0.1%	?
